The results in this text go back to PubChem BioAssay AID588852 (The Scripps Research Institute Molecular Screening Center, 2011).

In all, about 360,000 compounds went through this assay and about 4,600 (1.3%) were called active.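 The calls were made as follows: active = percent inhibition above its own plate's cutoff, namely the mean of that plate's compound wells plus 3 SD; inactive = the rest.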 The sample as a whole holds a higher share of actives than the screen did. Peptide text beside a SMILES is read from it. * marks the point of attachment. Bz = O=C(c1ccccc1)*

Muscarinic acetylcholine receptor M1 (Homo sapiens), sequence (P11229 whole entry, looked up): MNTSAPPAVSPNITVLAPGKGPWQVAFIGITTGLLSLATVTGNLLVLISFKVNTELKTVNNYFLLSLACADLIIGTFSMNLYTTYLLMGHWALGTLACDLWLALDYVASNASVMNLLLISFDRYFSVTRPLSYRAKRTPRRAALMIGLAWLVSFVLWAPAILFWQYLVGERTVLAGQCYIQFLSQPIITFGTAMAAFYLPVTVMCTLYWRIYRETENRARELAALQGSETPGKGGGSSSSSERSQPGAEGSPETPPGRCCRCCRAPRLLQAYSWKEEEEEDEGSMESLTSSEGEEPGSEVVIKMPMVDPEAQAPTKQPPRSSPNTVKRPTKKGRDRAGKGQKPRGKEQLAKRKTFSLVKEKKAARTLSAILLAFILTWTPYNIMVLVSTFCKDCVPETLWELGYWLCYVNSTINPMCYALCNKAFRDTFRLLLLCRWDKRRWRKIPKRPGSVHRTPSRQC

This assay has as its target Muscarinic acetylcholine receptor M1 (Homo sapiens) (UniProt P11229). The experiment in a line: CHRM1 blockers of acetylcholine calcium response – CHO-K1 cells, Fluo-8 calcium fluorescence, 1536-well, primary screen (AID 588852).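 Also: peak over basal fluorescence ratio during 140 s after agonist addition; 0% = ACh EC80 plus DMSO and 100% = DMSO alone without agonist.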 The settings on record: CHO-K1 hM1, Fluo-8 calcium fluorescence, ACh EC80 antagonist; at 3 µM; hits give high values.
Usually inhibition stands for the change of the read-out against control, counted positive when it falls. `Cc1ccc(N(C(=O)c2sc(C)nc2C)C(C(=O)NC(C)(C)C)c2ccncc2)cc1` (stereo not given): the inhibition is -4.9% (inactive).
In the case of `CCN(CC)S(=O)(=O)c1ccc(OC(C)C)c(N)c1`, the inhibition is -11.4% (inactive).
In the case of `OC[C@@H]1CN(Cc2cccs2)C[C@H](n2cnc3c(NC4CCCC4)ncnc32)O1` it was -11.8% (inactive).
On to `Cc1ccc(Cc2c(-c3ccco3)nc3ccc(Cl)cn23)cc1`, for which the inhibition was -22.8% (inactive).
The figure for `CCc1ccc(CN(C)C(C)C(=O)Nc2ccc(S(=O)(=O)N3CCCC3)cc2)cc1` (stereo not given) is 88.9% (active); for `Clc1ccccc1Nc1nc(NCc2cccs2)nc2ccsc12` it is 7.85% (inactive); for `Cc1ccc(S(=O)(=O)Nc2ccc3ncccc3c2)cc1` it is 28.8% (active).
The figure for `COc1cc(CCN=Cc2ccccc2O)c([N+](=O)[O-])cc1OC` is 1.04% (inactive); for `COc1cccc(NC(=O)C2c3cc(OC)c(OC)cc3C(=O)N(C)C2c2cccnc2)c1` (stereo not given) it is -10.6% (inactive).
Regarding `CCN(CC)CCn1c2c(c(SCC(=O)Nc3nc4ccccc4s3)nc1=O)CCCC2`, the inhibition was 42.1% (active).
In the case of `O=C(NC(Cc1ccccc1)C(=O)N1CCCC1C(=O)O)c1ccccc1` (stereo not drawn) (Bz-Phe-Pro-OH; configuration not given here), the inhibition is -9.18% (inactive).
`Cc1ccc(CN2CC(N3CCC(Cc4ccccc4)CC3)CS2(=O)=O)cc1` (stereo not given): the inhibition is -11.4% (inactive).
Consider `COc1ccccc1NC(=S)N1CCN(c2ccc(F)cc2)CC1`, for which the inhibition was -20.2% (inactive).
The figure for `COc1ccccc1C(=O)NCCC(=O)NCC(c1ccco1)N1CCCCC1` (stereo not given) is -5.11% (inactive); for `O=C(NCC1CCCO1)c1ccccc1-c1nc(-c2ccccc2Cl)no1` (stereo not given) it is 6.15% (inactive); for `COc1ccccc1C(CNC(=O)c1cccc(S(=O)(=O)Nc2ccc(F)cc2)c1)N(C)C` (stereo not given) it is 100% (active).
For `CCOC(=O)c1nnn(CC(=O)Nc2cccc(F)c2)c1C(=O)OCC`, the inhibition is -2.12% (inactive).
The figure for `O=C(NCCCn1ccnc1)c1cc2c(s1)CCCC2` is -5.2% (inactive).
In the case of `O=S1(=O)CC(N2CCN(CCO)CC2)CN1C1CCCC1` (stereo not given) it was -4.22% (inactive); in that of `O=C(/C=C(O)/C=C/c1ccc(O)cc1)/C=C/c1ccc(O)cc1`, 33.7% (active).
The figure for `CCOC(=O)N1CCN(S(=O)(=O)c2ccc(C(=O)Nc3ccc(F)cc3F)cc2)CC1` is 5.69% (inactive); for `C/C(=N\NC(=O)NC1CCCCC1)c1ccc(OC(F)F)cc1OC(F)F` it is 3.51% (inactive).
On to `Fc1ccc(-n2c(Cc3ccccc3)nnc2SCc2nc(-c3ccc(Cl)cc3)no2)cc1`, for which the inhibition is -1.38% (inactive).
As to `Cc1nc(-c2nnc(SCC(=O)Nc3cc(C(F)(F)F)cc(C(F)(F)F)c3)n2C)cs1`, the inhibition was -3.69% (inactive).
In the case of `O=C(CN1C(=O)/C(=C\c2ccc(C(F)(F)F)cc2)Sc2ccccc21)NCc1ccco1` it was 13.9% (inactive); in that of `CCc1cc2c(SCC(=O)Nc3ncc(Cl)c(C)c3Cl)ncnc2s1`, 3.21% (inactive); in that of `COC(=O)c1ccc(NC(=O)CSc2nnc(CNc3ccc(OC)cc3)n2C)cc1`, 64.6% (active).
Consider `COc1ccc(S(=O)(=O)N2CCCCCC2)cc1C(=O)N(C)Cc1cccc(OC)c1OC`, for which the inhibition was -2.19% (inactive).
The figure for `CCOc1ccc(CN2CCN(Cc3ccc(C)o3)CC2CCO)cc1` (stereo not given) is 0.92% (inactive); for `CC(=O)Nc1cc(-c2ccccc2F)cn2c(-c3cccc(C(F)(F)F)c3)cnc12` it is -3.02% (inactive); for `CN(CC(=O)Nc1ccc(S(=O)(=O)N2CCCC2)cc1)Cc1ccc(Cl)c(Cl)c1` it is 34.9% (active).
The figure for `COC(=O)CCSc1nccn1Cc1ccccc1` is -11.6% (inactive); for `N#C[C@]1(S(=O)(=O)c2ccccc2)C[C@@H]2ON=C(c3cccc(Br)c3)[C@@H]2C1` it is 33.5% (active); for `Cc1cc(=O)oc2c3c(cc(OCC(=O)NCC(O)c4ccccc4)c12)OC(C)(C)CC3` (stereo not given) it is -9.2% (inactive).
For `CN1CCN(S(=O)(=O)c2cccc(C(=O)N3CCc4ccccc43)c2)CC1`, the inhibition was 6.81% (inactive).
As for `COC(=O)C1=C(C)NC(=O)/C1=C/c1ccc(CNS(=O)(=O)c2ccc(C)cc2)o1`, the inhibition is 8.24% (inactive).
Regarding `O=C1c2ccccc2C(c2nc3ccccc3[nH]2)N1c1ccccc1` (stereo not given), the inhibition is -32.7% (inactive).
In the case of `COC(=O)C1=C(C)NC2=C(C(=O)c3ccccc32)C1c1ccc(-c2ccc(C(=O)O)cc2)o1` (stereo not given), the inhibition was 32.9% (active).
For `COc1ccc(OCCNS(=O)(=O)Cc2ccccc2)cc1`, the inhibition was -0.06% (inactive).
Turning to `COc1ccccc1CC1(C)C(=O)Nc2ccc(OC(F)(F)F)cc21` (stereo not given), the inhibition is -12.6% (inactive).
In the case of `CN(C)C(=O)N1CCNCC1` it was -11.2% (inactive); in that of `COc1ccc(CNC(=O)COC(=O)c2ccc(C)c(S(=O)(=O)N3CCOCC3)c2)cc1OC`, -2.56% (inactive); in that of `Cc1ccc(S(=O)(=O)N2CC[C@H]3[C@@H](C2)C(=O)C[C@@H](c2ccccc2)N3S(=O)(=O)c2ccc(C)cc2)cc1`, -2.99% (inactive).
Take `O=C(Cc1ccccc1)Nc1c(Cl)ccc2nsnc12`: the inhibition was -7.81% (inactive).
For `Fc1ccccc1CCNc1nnnn1-c1ccccc1`, the inhibition was -15.4% (inactive).
Regarding `CCCCNC(=O)c1nc(C2CCN(S(=O)(=O)c3ccc(F)c(F)c3)CC2)oc1-c1cccc(C(F)(F)F)c1`, the inhibition is -12% (inactive).
Consider `CC(C)C(=O)Nc1nnc(SCC(=O)N2C(C)CCCC2C)s1` (stereo not given), for which the inhibition was -9.39% (inactive).
Consider `CCOc1ccccc1CN1CCN(C2CCC2)CC1CCO` (stereo not given), for which the inhibition was -17.7% (inactive).
In the case of `CCOP(=O)(OCC)C(Cc1ccccc1)N=C(c1ccccc1)c1ccccc1` (stereo not given) it was -5.83% (inactive); in that of `CC(C)(c1ccccc1)c1ccc(OCCN2CCCC2)cc1`, 8.05% (inactive); in that of `CN(C)C(CNC(=O)c1cccc(S(=O)(=O)Nc2ccc(Br)cc2)c1)c1ccco1` (stereo not given), -0.14% (inactive).
In the case of `CC(=O)c1nn(-c2ccccc2)c(=Nc2ccccc2)cc1C` it was 2.25% (inactive).
The figure for `CCOC(=O)[C@H]1[C@H]2COc3ccccc3[C@@H]2N2C(=O)CN(Cc3ccccc3)C(=O)[C@@]12C` is 7.51% (inactive); for `CN(C)/C=C(\C#N)C(=O)c1cccnc1Oc1ccc(F)cc1F` it is -0.88% (inactive).
For the compound `CCc1ccc([C@@H]2CC(=O)[C@@H]3CN(S(=O)(=O)c4ccc(C)cc4)[C@H](c4ccc(Cl)cc4)C[C@@H]3N2S(=O)(=O)c2ccc(C)cc2)cc1`, the inhibition was -3.63% (inactive).
The figure for `CCCOc1ccc(F)cc1-c1cc(C(=O)Nc2ccc(F)c(Cl)c2)[nH]n1` is 58.9% (active); for `COc1cccc(CN(C)C(=O)CC[C@H]2O[C@@H](n3cnc4c(NC(=O)c5ccccc5)ncnc43)[C@H](O)[C@@H]2O)c1` it is -19.1% (inactive).
Turning to `COc1ccccc1-c1cnn2c(N3CCOCC3)cc(C)nc12`, the inhibition was -0.68% (inactive).
In the case of `CCC(=O)Nc1cc(C(F)(F)F)ccc1N1CCCC1` it was 3.67% (inactive); in that of `COc1ccc(NC(C(=O)Nc2cccc(C(C)=O)c2)c2ccccc2)cc1` (stereo not given), -3.24% (inactive).
The figure for `CCOC(=O)c1ccc(N2C(=O)CC(N3CCC(C(=O)OCC)CC3)C2=O)cc1` (stereo not given) is 2.05% (inactive); for `CCC(C)N1C(=O)S/C(=C/c2ccc(Sc3nc4ccccc4[nH]3)o2)C1=O` (stereo not given) it is 32.9% (active).
In the case of `O=C(c1cccs1)N1CCC(c2nc3ccccc3s2)CC1` it was -0.25% (inactive); in that of `CCCCCC(O)(CCN1CCCCC1)c1ccccc1` (stereo not given), 99.8% (active).
On to `CCSc1nsc(NC(=O)Nc2cccc(C(C)=O)c2)n1`, for which the inhibition is 51.1% (active).
As to `COc1ccc(C(=O)NC(=S)NC2CCCCC2)cc1`, the inhibition is -6.7% (inactive).
In the case of `COc1ccc(NC(=O)C2Cc3c(-c4ccc5c(c4)OCO5)ccnc3O2)cn1` (stereo not given) it was -14.1% (inactive); in that of `CCCCOC(=O)c1ccc(N2C(=O)CC(N3CCN(C/C=C/c4ccccc4)CC3)C2=O)cc1` (stereo not given), 23.9% (active); in that of `c1ccc2cc3[nH]c(CN4CCCCC4)nc3cc2c1`, -5.8% (inactive).
The figure for `CC(CCc1ccccc1)NC(=O)c1cnc(Cl)c(Cl)c1` (stereo not given) is 2.23% (inactive); for `O=C(NN1C(=O)C2C3C=CC(O3)C2C1=O)c1ccccc1` (stereo not given) it is -6.53% (inactive); for `Nn1c(SCC(=O)Nc2nccs2)nncc1=O` it is 11.7% (inactive).
The figure for `CN1OC[C@@H]2CN(S(=O)(=O)c3cccc4ccccc34)[C@H](c3ccc(N4CCCCC4)cc3)C[C@@H]21` is 5.74% (inactive); for `COc1cc(C(=S)NC2CCCCC2)ccc1O` it is 99.6% (active); for `COc1ccc(N2CCN(C(=O)COc3ccc4c(C)cc(=O)oc4c3)CC2)cc1` it is -5.75% (inactive).
`COc1ccc(C(=O)NC2CCCc3c2cnn3-c2cccc(C)c2C)c(OC)n1` (stereo not given): the inhibition was 46.9% (active).
With `COc1ccc(-c2cc(C(=O)N(C)Cc3ccc(OC)c(OC)c3OC)c3ccccc3n2)cc1OC`, the inhibition was 41.5% (active).
The figure for `O=S(=O)(c1cccc(Cn2nnc(-c3ccc(F)cc3)n2)c1)N1CCOCC1` is 27.1% (active); for `Cc1ccc(S(=O)(=O)N2CCOCC2)cc1C(=O)NCc1ccc(F)cc1` it is 9.1% (inactive); for `CC(C)OCC(O)CN1CCN(C(c2ccccc2)c2ccccc2)CC1` (stereo not given) it is 24.4% (inactive).
In the case of `CC(=O)N1CCc2c(sc(NC(=O)CCS(=O)(=O)c3ccc(C)cc3)c2C(N)=O)C1` it was -9.37% (inactive); in that of `O=C(O)C1C2C=CC(O2)C1C(=O)NCCc1cccc(Cl)c1` (stereo not given), -2.69% (inactive).
The figure for `Cn1c(-c2ccc(C(F)(F)F)cc2)cc2onc(-c3ccccc3)c2c1=O` is 2.31% (inactive); for `COC(=O)c1ccc2nc(-c3cccc(Br)c3)c(Cc3ccc(OC)cc3C)n2c1` it is -41.3% (inactive); for `Cc1ccc(-c2nc3ccc(Br)cn3c2Cc2ccccc2C(F)(F)F)cc1` it is -2.72% (inactive).
